Common to all, as to type: functional
Test [1] relates to Plasmodium falciparum. Nature of the test: GSK_TCMDC: Inhibition of Plasmodium falciparum 3D7 in whole red blood cells, using parasite LDH activity as an index of growth. Test compounds present at 2uM.
Test [2] deals with Plasmodium falciparum. Nature of the test: GSK_TCMDC: Inhibition of Plasmodium falciparum Dd2 in whole red blood cells, using parasite LDH activity as an index of growth. Test compounds present at 2uM.
Test [3] has as its system HepG2. Put plainly: GSK_TCMDC: Percent inhibition of human HepG2 cell line. Test compounds present at 10uM.

Among the data in ChEMBL document CHEMBL1157539, “Thousands of chemical starting points for antimalarial lead identification” (Nature, 2010) are Inhibition values, retold here.

As usually defined, the Inhibition is the share of the control response that was lost under treatment. A higher Inhibition goes with strong suppression.

`CC(=O)N1N=C(c2ccc(Cl)cc2)Sc2c1nc(C1CCCCC1)n2C(C)=O`: the values for the Inhibition in test [1], in test [2] and in test [3] were 100%, 67% and 1%, respectively.
In the case of `Cc1cccc2nc(-c3cccc(-c4cccc(NC(=O)NCc5cccc(F)c5)c4)c3)[nH]c12`, the Inhibition in test [1] amounted to 98%; in test [2] it was 32%; in test [3] it was 11%.
The corresponding values for `CCCc1cc(Cc2cnc(N)nc2N)cc(CC)c1O.Cl` are 87%, 0% and 56%.
Turning to `CCCCOP(=O)(COc1ccc(CCN(CC(O)COc2cccc3[nH]c4ccccc4c23)CC(O)COc2cccc3[nH]c4ccccc4c23)cc1)C1CCCCC1` (stereo not drawn), the Inhibition in test [1] turned out to be 89%; in test [2], 92%; in test [3] it was 7%.
For `CN(C)c1ccc(CN2CCC(NC(=O)c3ccc(-c4ccccc4F)s3)CC2)cc1.O=C(O)C(F)(F)F`, the Inhibition in test [1] amounted to 86%; in test [2], 27%; in test [3], 41%.
On the same counts, the results for `CN(C)CCC(O)(c1ccc(Br)cc1)c1cccnc1` (stereo not drawn) are 96%, 1% and 22%.
The corresponding values for `COc1cccc(C2CCN(CCN3CCC(NC(=O)c4ccc(-c5ccc(C#N)cc5)cc4)CC3)CC2)c1` are 98%, 47% and 28%.
Regarding `COc1ccc2nccc([C@@H](O)CN3CCC(NCc4cc5ccccc5cn4)CC3)c2n1.O=C(O)C(=O)O`, the Inhibition amounted to 93% in test [1], 14% in test [2] and 3% in test [3].
On to `Cc1ccc(C(C)C)cc1CON1C(=N)N=C(N)NC1(C)C.Cl`, for which the Inhibition is recorded as 94% in test [1], 92% in test [2] and 66% in test [3].
As to `COc1cc(CCNC(=N)/C=C/c2ccc(Cl)cc2)ccc1Cl.Cl`, the Inhibition in test [1] was determined as 100%; in test [2] it was 16%; in test [3], 68%.
For `Clc1ncccc1-c1nc(NCCC(c2ccccc2)c2ccccc2)no1`, the Inhibition came out at 94% in test [1], 82% in test [2] and 12% in test [3].
`O=C(NCC1Cc2cc(Oc3ccccc3)ccc2O1)c1ccc([N+](=O)[O-])o1` (stereo not drawn): the Inhibition in test [1] was 88%; in test [2], 81%; in test [3] it was 83%.
Take `CCc1c(C(=O)NC2CCC(N3CCC(c4ccccc4OC)CC3)CC2)[nH]c2ccc(Br)cc12` (stereo not drawn): the Inhibition in test [1] was 100%; in test [2] it was 98%; in test [3], 85%.
`COc1cc2c(Nc3ccc(Br)cc3F)ncnc2cc1OCC1CCN(C)CC1.Cl`: the Inhibition in test [1] amounted to 97%; in test [2], 16%; in test [3], 10%.
Consider `COc1ccc(CC2(c3ccc(F)cc3)N=C(N)N(CCCc3cccnc3)C2=O)cc1.O=C(O)C(F)(F)F` (stereo not drawn), for which the Inhibition in test [1] was 98%; in test [2], 97%; in test [3], 12%.
Turning to `O=C1C(c2ccccc2)=C(Nc2cc(Cl)cc(Cl)c2)c2ccccc21`, the Inhibition in test [1] was 96%; in test [2] it was 94%; in test [3], 0%.
Take `COCCCNC(=N)c1ccc(NC(=O)c2ccc(C(=O)Nc3ccc(C(=N)NCCCOC)cc3)cc2)cc1.Cl`: the Inhibition in test [1] was determined as 100%; in test [2], 99%; in test [3], 33%.
The corresponding values for `O=C(NC1CCN(Cc2ccccc2)CC1)c1ccc(-c2nc3cc(F)c(F)cc3[nH]2)s1` are 100%, 97% and 6%.
Turning to `Cc1cccc2nc(-c3ccc(-c4cccc(CN5CCN(CC6CCCN(C)C6)CC5)c4)s3)[nH]c12.O=C(O)C(F)(F)F` (stereo not drawn), the Inhibition in test [1] amounted to 100%; in test [2] it was 99%; in test [3] it was 47%.
`Cc1cc(NCC2CCN(CC3CCCCC3)C2)nc(Nc2ccc(Br)cc2)n1` (stereo not drawn): the figures for the Inhibition in test [1], in test [2] and in test [3] were 100%, 78% and 0%, respectively.
For the compound `COc1cc(NC(=O)c2sc(-c3ccc(Cl)cc3)cc2NC(=O)c2cccnc2)ccc1OCCN1CCCC1`, the results for the Inhibition in test [1], in test [2] and in test [3] were 94%, 77% and 38%, respectively.
Consider `CCCC(=O)Nc1ccc(Cl)c(NC(=O)COc2cc(C)ccc2C(C)C)c1`, for which the Inhibition in test [1] is on record as 87%; in test [2], 67%; in test [3] it was 2%.
For the compound `Cc1ccc(Nc2nccc(NCC(O)c3cccc(C(F)(F)F)c3)n2)cc1` (stereo not drawn), the Inhibition in test [1] was found to be 99%; in test [2], 74%; in test [3] it was 19%.
In the case of `O=C(NCC1CC1)C1CCN(C(c2ccccc2)c2ccc(Cl)c(Cl)c2)CC1` (stereo not drawn), the Inhibition in test [1] turned out to be 97%; in test [2], 96%; in test [3], 7%.
In the case of `NCc1ccc(CNCc2cccc(-c3cccc(-c4nc5cc(F)ccc5[nH]4)c3)c2)cc1.O=C(O)C(F)(F)F`, the results for the Inhibition in test [1], in test [2] and in test [3] were 100%, 34% and 15%, respectively.
Turning to `O=C(NC1CCN(c2ncc(C(F)(F)F)cc2Cl)CC1)c1cccs1`, the Inhibition in test [1] is 84%; in test [2] it was 65%; in test [3] it was 15%.
With `CC(CNC(=O)c1cc2c(Cl)cc(Cl)cc2[nH]1)CNc1cc(=O)c2ccccc2[nH]1.O=C(O)C(F)(F)F` (stereo not drawn), the figures for the Inhibition in test [1], in test [2] and in test [3] were 97%, 11% and 11%, respectively.
On to `CS(=O)(=O)c1ccc(CCNCc2ccc(-c3ccc(CNC4Cc5ccccc5C4)cc3)nc2)cc1.O=C(O)C(F)(F)F`, for which the Inhibition in test [1] worked out at 100%; in test [2], 80%; in test [3], 18%.
In the case of `CCOc1ccc(NC(=O)c2cccc(CN3CCCN(Cc4cccc(O)c4)CC3)c2)cc1.O=C(O)C(F)(F)F`, the Inhibition in test [1] is 95%; in test [2], 23%; in test [3], 22%.
On the same counts, the results for `COc1cccc2c(NN=Cc3ccccc3Cl)cc(C)nc12` are 100%, 100% and 22%.
On the same counts, the results for `CCn1c2ccccc2c2cc(Cc3cnc(N)nc3N)ccc21.Cl` are 94%, 0% and 28%.
